In PubChem BioAssay AID624296 (National Center for Advancing Translational Sciences (NCATS), 2012):
Hit rate of the full screen: of about 350,000 compounds, about 9,900 (2.8%) were called active. Roughly 15% stayed inconclusive and do not appear here. Many of the other results were omitted from the sample, so actives are more common in it than they were. A number with no mark means an inactive call. Calls come from the whole dose curve; as a rule, active = well fitted activation curve with a large enough effect; inconclusive = small, poorly fitted or top-dose-only effect; inactive = no such curve, though single readings can be large or run the other way.

Experiment: A quantitative high throughput screen for small molecules that induce DNA re-replication in MCF 10a normal breast cells. For activity, positive = re-replication: % of control where 0% means no effect. Note: nearly all actives have a fitted effect of over 50% in size.
Conditions: MCF 10A DNA re-replication, Hoechst nuclear intensity, 48 h; series mostly up to 46.1 µM; activity, positive = re-replication: at the top concentration
Potency is the fitted concentration of half-maximal effect.

| Structure (SMILES) | activity, positive = re-replication [%] | Potency |
| --- | --- | --- |
| O=C(CNCCC1=CCCCC1)Nc1ccccc1N1CCCCCC1 |  | 20.6 µM (active) |
| NC(=O)C1CCN(C(=O)c2ccc(F)c(S(=O)(=O)N3CCOCC3)c2)CC1 | -3.07 |  |
| COc1ccc(C2=NOC(C(=O)NCc3ccco3)C2)cc1OC (stereo not drawn) |  | 4.61 µM (active) |
| CCn1nc(C)c(NC(=O)/C=C/c2ccc(OC)c(COc3ccc(Br)cc3)c2)c1C |  | 8.2 µM (active) |
| Cc1cc(C)nc(N/N=C/c2ccncc2)n1 | -13.2 |  |
| O=C(O)CCC(=O)N(Cc1cccs1)Cc1cccs1 | 1.98 |  |
| CN(C)C(=O)CCc1ccc2c3c([nH]c2c1)[C@]1(CCc2ccccc2)[C@@H](C(=O)N2CCCCC2)C[C@H](CC(=O)NCCC2=CCCCC2)C(=O)N1CC3 | 9.25 |  |
| CCC(=O)Nc1sc(C(=O)N2CCCCC2)c(C)c1C#N | -0.218 |  |
| O=C(NCC1(N2CCCCC2)CCCCC1)c1cccc(S(=O)(=O)Nc2ccccc2Cl)c1 | 17.7 |  |
| CS(=O)(=O)c1ccc(C(=O)NNC(=O)c2cccs2)cc1 | -4.4 |  |
| CCCc1cc(=O)[nH]c(SCC(=O)Nc2ccc(C(=O)Nc3ccccc3OC)cc2)n1 | 0.255 |  |
| COc1cccc(C2=CC(=O)C[C@H](c3ccc(OC)c(OC)c3)C2)c1 | -1.75 |  |
| COc1cc(NC(=O)c2ccccc2NS(=O)(=O)c2ccc(Cl)s2)cc(OC)c1 |  | 14.6 µM (active) |
| Cc1cccn2c(=O)c(/C=C(\C#N)C(N)=O)c(N3CCCCCC3)nc12 | -9.87 |  |
| c1ccc(CCc2ccccn2)cc1 | 3.05 |  |
| CC(C)(C)S(=O)(=O)N1Cc2cc(CO)cc(CCO)c2[C@H]1CCO | -6.05 |  |
| CN(C)/C=C/C(=O)c1ccccc1F | 4.67 |  |
| COc1ccc(Cl)cc1NC(=O)COC(=O)c1ccc(Br)o1 | 11.8 |  |
| c1ccc(-n2nnnc2-c2cccnc2)cc1 | -5.22 |  |
| Cc1ccc(C(=O)Nc2sc(Cc3ccc4c(c3)OCO4)c(C)c2C(N)=O)cc1 |  | 4.11 µM (active) |
| Cc1cc(C)c2c3c(sc2n1)C(c1ccccc1)C(C#N)=C(N)O3 (stereo not drawn) |  | 2.82 µM (active) |
| CCCn1nc(NS(=O)(=O)c2ccccc2)c2cc3cc(C)ccc3nc21 | 0.575 |  |
| COc1cc(-c2c(-c3ccc4c(c3)OCO4)noc2C)ccc1F |  | 20.6 µM (active) |
| Cc1nn(Cc2ccccc2)c(C)c1C(=O)NCCN1C(=O)S/C(=C\c2ccc(F)cc2)C1=O | 5.89 |  |
| COc1ccccc1N1CCN(S(=O)(=O)c2ccc(Cl)cc2)CC1 | 14.9 |  |
| O=C(Nc1nnc(CCc2ccccc2)s1)C1CCCO1 (stereo not drawn) | -6.69 |  |

| Structure (SMILES) | activity, positive = re-replication [%] | Potency |
| --- | --- | --- |
| COc1ccccc1C(=O)Nc1ccc(OCC(=O)N2CCCCC2)cc1 | -5.49 |  |
| COc1ccccc1CNC(=O)COC(=O)c1cccs1 | -5.75 |  |
| CCOC(=O)/C=c1\s/c(=C\c2ccccc2OC)c(=O)n1CC(=O)N1CCOCC1 | 1.44 |  |
| CCOC(=O)C1CCN(c2ncnc3c2c(-c2ccccc2)cn3-c2ccc(C)cc2)CC1 | -2.58 |  |
| COC(=O)Cc1c(-c2[nH]c3ccccc3c2CC(=O)OC)[nH]c2ccccc12 | 16 |  |
| COc1ccc(NC(=O)CSc2nnc(C3CC3)n2C)cc1S(=O)(=O)N1CCCCC1 | -2.92 |  |
| COc1ccc(CN(C)C(=O)Cc2c[nH]c3ccccc23)c(OC)c1OC | 0.353 |  |
| O=C1/C(=C/c2ccc3c(c2)OCO3)CCC/C1=C\c1ccc2c(c1)OCO2 |  | 14.6 µM (active) |
| CC(=O)Nc1cccc(C(=O)Nc2nc(C)cs2)c1 | -2.89 |  |
| CC(C)(O)C(=O)NN(C(=O)c1ccccc1)c1cccc(Br)c1 | 0.0132 |  |
| CN(Cc1ccccc1)C(=O)COC(=O)/C=C/c1ccc2c(c1)OCO2 | 2.86 |  |
| CNc1nc(=O)n(C2CCCO2)cc1C (stereo not drawn) | -4.08 |  |
| CN(C)CCCN(C(=O)COc1ccccc1)c1nc2c(Cl)cccc2s1 | 0.434 |  |
| O=C(Nc1ccccc1)c1ccc(NC(=O)c2cccs2)cc1 | 1.8 |  |
| CSCCNC(=O)c1ccc2nc(Cc3ccccc3F)oc2c1 | 4.94 |  |
| CCC1S/C(=N/N=C/c2ccco2)NC1=O (stereo not drawn) | 4.53 |  |
| O=C(COC(=O)c1ccc(F)cc1)NCC1COc2ccccc2O1 (stereo not drawn) | -12.8 |  |
| CCCCN(CC(=O)Nc1cccc(S(=O)(=O)N2CCCC2)c1)Cc1nc2ccccc2c(=O)[nH]1 | 22.4 |  |
| N#Cc1c(/N=C/N2CCCC2)oc(-c2ccccc2)c1-c1ccccc1 |  | 9.2 µM (active) |
| COC(=O)CN(C(=S)Nc1ccc(Cl)cc1)C1CC(=O)N(c2ccc(OC)cc2)C1=O (stereo not drawn) | -2.14 |  |
| O=[N+]([O-])c1ccc(COc2ccccc2CN2CCOCC2)cc1 | 18.5 |  |
| CCCc1nc(SCC(=O)N2CCCC2)c2c(=O)n(C)c(=O)n(C)c2n1 | 2.71 |  |
| C[C@]12CC[C@H](O)CC1=CCC1C2CC[C@@]2(C)C1CC[C@@H]2NC(=O)CCC(=O)O (stereo partly drawn) | -1.85 |  |
| Cc1ccc(Br)c(NS(=O)(=O)c2cccc(C(=O)N3CCNC(=O)C3)c2)c1 | -1.92 |  |
| Cc1nc(N)sc1-c1ccccc1 | -9.51 |  |
| O=C(c1nnc(-c2ccc(Cl)cc2)o1)C1CCCC1 | 0.097 |  |

| Structure (SMILES) | activity, positive = re-replication [%] | Potency |
| --- | --- | --- |
| O=C(Cc1ccc(Br)cc1)N1CCN(c2ccccn2)CC1 | 24.3 |  |
| Cc1cccn2c(=O)c3cc(C(=O)N4COCC4(C)C)n(C)c3nc12 | 11 |  |
| O=[N+]([O-])c1ccc(C=NN=Cc2ccc([N+](=O)[O-])cc2)cc1 | -0.0464 |  |
| COC(=O)c1ccc(C(=O)NC2CC(C)(C)Cc3c2cnn3-c2ccc(F)cc2)nc1 (stereo not drawn) |  | 20.6 µM (active) |
| S=c1[nH]nc(-c2ccncc2)n1/N=C/c1ccccc1Cl | 0.454 |  |
| O=C(Cn1nnc(-c2ccccc2)n1)NC(=O)NC1CCCC1 | 1.62 |  |
| CCC1(C)Cc2c(sc3nc(SC)nc(N)c23)CO1 (stereo not drawn) | -0.174 |  |
| O=C(CC(Cc1ccccc1)C(=O)O)NCCc1ccc2c(c1)OCO2 (stereo not drawn) | 2.45 |  |
| Cc1cccc(-c2oc3ccc(-c4ccc5c(c4)OCO5)cc3c2C#Cc2cncn2C)c1 | 5.28 |  |
| Cc1c(Cl)cnc(NC(=O)COC(=O)C2CCCC2)c1Cl | -0.757 |  |
| CC(=O)Oc1ccccc1C1=NN(C(C)=O)C(c2ccccc2)C1 (stereo not drawn) | -3.27 |  |
| CCN(CC)S(=O)(=O)c1ccc(Cl)c(NC(=O)c2ccncc2)c1 | 0.731 |  |
| CCCn1c(CCNc2nc(-c3ccc(OC)cc3)cs2)nc2ccccc21 | 24.8 |  |
| COc1cccc(/C=N/Nc2ncc(C(F)(F)F)cc2Cl)c1O |  | 1.46 µM (active) |
| CCS(=O)(=O)Nc1ccc(C2=NN(C(C)=O)C(c3cccs3)C2)cc1 (stereo not drawn) |  | 9.2 µM (active) |
| CN(CC(=O)O)C(=O)c1ccccc1 | 8.42 |  |
| c1ccc(-c2nnc(N3CCOCC3)c3ccccc23)cc1 | 21.2 |  |
| NC(=O)c1ncn([C@@H]2O[C@H](CN=C3NS(=O)(=O)c4ccccc43)[C@@H](O)[C@H]2O)n1 | -6.43 |  |
| CCC(CO)Oc1cc(NC(=O)c2cccc3ccccc23)c2ncn(C(C)C)c2c1 (stereo not drawn) | -2.74 |  |
| Cc1ccc2cc(/C=N/Nc3ccc(C(=O)O)cc3)c(Cl)nc2c1 |  | 6.51 µM (active) |
| COc1ccc(CCNC(=O)c2cc(-c3ccc4c(c3)OCO4)on2)cc1OC | -10.3 |  |
| O=C(COc1ccc(F)cc1Br)NCC1COc2ccccc2O1 (stereo not drawn) | 4.72 |  |
| O=c1[nH]c2c(c(=O)n1-c1ccccc1)CCO2 | -2.42 |  |
| O=C1C=C(c2cccc(Br)c2)C[C@@H](c2ccc(F)cc2)C1 | 5.52 |  |
| COCCOC(=O)c1[nH]c2c(c1C)C(=O)CC(c1ccc(OC)cc1)C2 (stereo not drawn) | 0.888 |  |
| NC(=O)C1CCN(C(=O)c2cc(S(=O)(=O)N3CCN(c4ccccc4)CC3)ccc2Cl)CC1 | 1.92 |  |

| Structure (SMILES) | activity, positive = re-replication [%] | Potency |
| --- | --- | --- |
| CCOc1cc(NS(=O)(=O)c2ccc(OC)cc2)c(OCC)cc1NC(C)=O | 12.6 |  |
| Cc1ccc(NC(=O)CC2S/C(=N/N=C3\CCCc4ccccc43)NC2=O)cc1 (stereo not drawn) |  | 14.6 µM (active) |
| Cc1ccc(CNC(=O)CCNC(=O)Cn2ccc3ccccc3c2=O)cc1 | -0.229 |  |
| C#CCOCCOCCOCCNc1nc(N2CCN(C(=O)[C@H](CCC(=O)O)n3cc(CN)nn3)CC2)nc(N2CCN(C(=O)[C@H](CCC(=O)O)n3cc(CN)nn3)CC2)n1 | -1.24 |  |
| Cc1cccn2c(=O)c3cc(C#N)c(=NC(=O)c4cccnc4)n(CC4CCCO4)c3nc12 (stereo not drawn) |  | 13 µM (active) |
| COc1ccc(C(=O)NC2CCCc3c2cnn3-c2cccc(C)c2C)c(OC)n1 (stereo not drawn) |  | 18.4 µM (active) |
| O=C1NC[C@@H](c2ccccc2)OC(=O)[C@H](Cc2ccc(F)cc2)CC/C=C/C[C@H]1CC(=O)N(CCO)Cc1ccccc1 |  | 18.4 µM (active) |
| O=c1c2ccccc2ncn1CCc1ccncc1 | -0.822 |  |
| O=C(NN=Cc1ccccc1)c1ccccc1 | 2.48 |  |
| CN(C(=O)c1ccc(NC(=O)Cc2cccc(NC(=O)C3CCN(C(=O)c4ccccc4)CC3)c2)cc1)C1CC1 | -0.344 |  |
| Nc1c(N(Cc2ccco2)C(=O)c2cccc(F)c2)c(=O)[nH]c(=O)n1Cc1ccccc1 | -4.93 |  |
| COc1ccc(-c2oc(/N=C/N3CCCC3)c(C#N)c2-c2ccc(OC)cc2)cc1 | 4.62 |  |
| CCCOc1ccccc1C1CC(=O)Nc2cc3c(cc21)OCO3 (stereo not drawn) |  | 6.51 µM (active) |
| CCOc1ccccc1NC(=S)C(=C([O-])c1ccc2c(c1)OCCO2)[n+]1ccc(CC)cc1 |  | 2.59 µM (active) |
| CC1CCCC(NC(=O)c2cc(-c3ccncc3)nc3ccccc23)C1C (stereo not drawn) | 182 |  |
| COc1ccc(N2CCN(C(CNS(=O)(=O)c3ccc(C)cc3)c3ccccc3)CC2)cc1 (stereo not drawn) | 2.78 |  |
| Cc1ccccc1-c1cc(C(=O)NCC2CC2)n(CC2CC(c3cccnc3)=NO2)n1 (stereo not drawn) | -0.545 |  |
| Cc1cccc(N2CCN(c3ccc(NC(=O)/C=C\C(=O)O)cc3)CC2)c1 | 3.14 |  |
| NC(=S)NN=C1CCCC(C(F)(F)F)C1 (stereo not drawn) | -4.67 |  |
| Cc1cc(C)c(C=NNc2nc3c([nH]2)c(=O)n(C)c(=O)n3C)c(C)c1 | -1.32 |  |
| Cc1ccc(S(=O)(=O)N2CCN(C(=O)c3cc(S(=O)(=O)N4CCOCC4)ccc3F)CC2)cc1 | 9.74 |  |
| CCOC(=O)C(CO)NC(=O)C1(NC(C)=O)CCCC1 (stereo not drawn) | -0.0355 |  |
| Cc1ccc(C)c(S(=O)(=O)N(C)c2ccc(OC(=O)C3CCN(C(=O)c4ccc(F)cc4)CC3)cc2)c1 | 4.81 |  |
| CCCC(=O)NC(=S)Nc1ccc(CN2CCOCC2)cc1 |  | 0.651 µM (active) |
| c1csc(-c2nc(-c3ccncc3)no2)c1 | -4.42 |  |
